The record followed here is PubChem BioAssay AID2551 (National Center for Advancing Translational Sciences (NCATS), 2010).

The whole screen tested about 310,000 compounds, of which about 17,000 (5.5%) were called active. Inconclusive results (about 11%) are left out. This is one part of a sample in which actives are shown more often than they occur. A number with no mark means an inactive call. The call rests on the fitted dose curve; in most records, active means well fitted inhibition curve with a large enough effect; inconclusive means small, poorly fitted or top-dose-only effect, or effect the other way; inactive means no such curve, though single readings can be large or run the other way.
On the % scale 0 is the no-effect control and ±100 the full control effect; potency means the concentration at half of the fitted maximal effect.

Nuclear receptor ROR-gamma (Mus musculus), sequence (P51450 whole entry, looked up, the tested form may be a part): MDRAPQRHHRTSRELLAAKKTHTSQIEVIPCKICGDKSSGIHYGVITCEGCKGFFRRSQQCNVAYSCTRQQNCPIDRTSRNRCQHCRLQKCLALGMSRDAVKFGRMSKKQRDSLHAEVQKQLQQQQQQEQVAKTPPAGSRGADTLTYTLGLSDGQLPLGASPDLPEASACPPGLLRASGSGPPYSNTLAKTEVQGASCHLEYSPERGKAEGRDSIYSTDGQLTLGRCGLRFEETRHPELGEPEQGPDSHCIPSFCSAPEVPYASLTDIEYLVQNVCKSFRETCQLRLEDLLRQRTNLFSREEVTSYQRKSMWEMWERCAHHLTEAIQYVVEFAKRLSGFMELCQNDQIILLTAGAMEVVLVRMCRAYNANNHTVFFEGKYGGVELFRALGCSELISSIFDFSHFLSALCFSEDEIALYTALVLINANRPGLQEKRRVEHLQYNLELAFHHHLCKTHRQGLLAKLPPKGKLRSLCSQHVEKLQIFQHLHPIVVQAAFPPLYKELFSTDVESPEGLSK

This test addresses Nuclear receptor ROR-gamma (Mus musculus) (UniProt P51450). Briefly: qHTS for inhibitors of ROR gamma transcriptional activity. Further: nearly all actives have a fitted effect of over 60% in size. As to conditions: Drosophila S2 Gal4-RORgamma UAS-luciferase reporter, 20 h; series mostly up to 53.6 µM; activity change, negative = inhibition: at the top concentration. The method in brief: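 Drosophila S2 cells stably expressing Gal4-DBD/mouse RORγ fusion under metallothionein promoter plus UAS-luciferase; compound 1 h, then 700 uM CuSO4 induction for 20 h at ambient temperature; inhibition read as reduced luminescence.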
A general note: Quantitative high-throughput screening tests each substance at several concentrations.
`COc1ccc(CNC(=O)C2CCN(C(=O)c3ccccc3)CC2)cc1`: the “activity change, negative = inhibition” value was 2.56%. On the same count and under the same terms, the result for `CC(=O)N1CCSc2ccc(S(=O)(=O)N3CCC(C)CC3)cc21` reads 13.9%; that for `COc1ccc(C(=O)CCc2ccccc2O)c(OC)c1`, 3.95% [at 1.91 µM]; that for `O=C(NNC(=O)C(O)c1ccccc1)NC1CCCCC1` (centres undefined), 11.9%. Consider `C=CCNC(=O)CCCOc1cccc(C)c1`, for which the “activity change, negative = inhibition” value was 14.2%.

As for `Cn1c(CCNS(=O)(=O)c2ccc(F)cc2)nnc1SCc1cccnc1`, the “activity change, negative = inhibition” value is -11.7%. Still for that read-out and setting: as for `CCOc1ccccc1OCCCNCc1ccccc1`, the figure is -1.61%; as for `Cc1ccc(/C=C/C(=O)Nc2ccc([N+](=O)[O-])c(NC(=O)/C=C/c3ccc(C)o3)c2)o1`, 4.73%. Take `Cc1cc(C(F)(F)F)nc(SCC(=O)Nc2nccs2)n1`: the “activity change, negative = inhibition” value was -16.2%. The same measure, in the same setting: the result for `COc1cccc(CNC(=O)COc2cc(O)c3c(c2)OC(C)(C)CC3=O)c1` reads 4.48%. Still for that read-out and setting: as for `COc1ccc2c3c(c(=O)oc2c1)C1O[C@](CCCCN2C(=O)c4ccccc4C2=O)(Cc2c1ccc1ccccc21)O3`, the figure is -28.3% [at 10 µM]. The same measure, in the same setting: the result for `COc1ccc(/C=N/NC(=O)Cn2cc(C(F)(F)F)ccc2=O)cc1` reads -22.5%. As to `Oc1oc(-c2ccccc2Br)nc1/C=N/c1ccccn1`, the Potency is 8.91 µM (active). In the case of `CCOc1ccc(S(=O)(=O)Nc2ccc(S(=O)(=O)Nc3cc(OC)ccc3OC)cc2)cc1`, the “activity change, negative = inhibition” value was 30.5%. As to `CCC1(C)Cc2c(sc3nc(SC)[nH]c(=O)c23)CO1` (centres undefined), the “activity change, negative = inhibition” value was 21.3%.

For `Cc1cc(O)ccc1-c1cnc2ccccc2n1`, the “activity change, negative = inhibition” value is 14.1%. For the compound `O=C(NC1CCN(Cc2ccccc2)CC1)c1ccccc1F`, the “activity change, negative = inhibition” value was -14.8%. With `C[C@H](NC(=O)[C@@H]1Cc2ccccc2CN1C(=O)OC(C)(C)C)C(=O)NC1CCCC1`, the “activity change, negative = inhibition” value is 4.46%. On the same count and under the same terms, the result for `COc1ccc(Nc2nc(=O)[nH]nc2C)cc1` reads -0.69%; that for `Nc1nonc1-n1nnc(C(=O)N/N=C/C2CCCCC2)c1-c1ccccc1`, -30.9%. As to `COc1ccccc1CNS(=O)(=O)c1c(C)[nH]c(C)c1C(=O)N1CCCCC1`, the “activity change, negative = inhibition” value is -9.37%. In the case of `CC(Oc1ccc(Cl)cc1Cl)C(=O)/C=C/N(C)C` (centres undefined), the “activity change, negative = inhibition” value is -4.84%. As to `O=C(CNC(=O)c1cccnc1)N/N=C/c1cc(Br)c(O)c(Br)c1`, the “activity change, negative = inhibition” value was -21.6%. Still for that read-out and setting: the result for `CC(C)c1ccc(S(=O)(=O)N2CCN(C(=O)c3ccc(N4CCCC4)c([N+](=O)[O-])c3)CC2)cc1` reads -24.3%. The same measure, in the same setting: as for `Cc1cc(Nc2ccc(Cl)cc2)nc(N2CCOCC2)n1`, the figure is 8.8%; as for `CN(Cc1c(F)cccc1Cl)S(=O)(=O)c1cccs1`, -26.5%. On the same count and under the same terms, the result for `Cc1ccccc1OCC(=O)NNC(=O)c1cc(S(=O)(=O)N(C)C)ccc1N1CCCC1` reads 24.7%.

Take `COc1ccc(C(=O)COC(=O)CNC(=O)c2cccs2)cc1Br`: the “activity change, negative = inhibition” value was -7.43%. Turning to `C=CCC1(C#N)C(=S)NC(C)=C(C(=O)OCC)C1c1ccccc1` (centres undefined), the Potency is 10 µM (active). In the case of `Cc1ccc(-n2c(SCC(=O)N3c4ccccc4Sc4ccccc43)nnc2-c2ccncc2)cc1`, the “activity change, negative = inhibition” value is 7.55%. Regarding `CC1CN/C(=C\C(=O)c2ccc(Br)cc2)C(=O)N1` (centres undefined), the Potency is 12.6 µM (active). As for `C/C(=N\Nc1nc(N2CCOCC2)nc(N2CCOCC2)n1)c1ccc([N+](=O)[O-])cc1`, the “activity change, negative = inhibition” value was -4.91%.

In the case of `COc1ccccc1-c1nnc(SCC(=O)Nc2ccccc2)o1`, the “activity change, negative = inhibition” value is -0.697%. As to `CCCOc1cccc(C(=O)Nc2ccccc2C(=O)N2CCN(C)CC2)c1`, the “activity change, negative = inhibition” value is -0.522%. With `C=CCOc1c(CNn2cn[nH]c2=S)cccc1OC`, the Potency is 11.2 µM (active).

For `Cc1ccc(NC(=S)NCCc2ccc(Cl)cc2)c(C)c1`, the Potency is 2.82 µM (active). As for `Cc1ccc(S(=O)(=O)N2CCCC(C(=O)N3CCN(C)CC3)C2)cc1` (centres undefined), the “activity change, negative = inhibition” value is -10.6%. For the compound `CCOc1ccc(NC(=O)c2ccc(NC(=O)C3CCCO3)cc2)cc1` (centres undefined), the “activity change, negative = inhibition” value is -12.3%. On the same count and under the same terms, the result for `Nc1ccc(-c2nnc(-c3ccccc3)o2)cc1` reads 4.3%. As for `O=C(C[C@H]1C(=O)N(c2ccc(F)c(F)c2)C[C@@H]1Cc1ccccc1)Nc1ccccc1`, the “activity change, negative = inhibition” value was 44.7%. On the same count and under the same terms, the result for `Cc1nn(-c2ccccc2)c2c1c(C)c(CCC(=O)NCC1CCCO1)c(=O)n2C` (centres undefined) reads -11.4%; that for `COCC(=O)N1CCCC(C(=O)c2ccc(C(F)(F)F)cc2)C1` (centres undefined), -16.9%. Still for that read-out and setting: as for `CSc1ccccc1NC(=O)Cc1ccc(Br)cc1`, the figure is -7.65%. Still for that read-out and setting: the result for `COc1ccc(C(=O)c2c(C)c(CCC#N)n3ccccc23)c(OC)c1` reads 3.97%. As for `COc1ccc(OC)c(S(=O)(=O)n2c([N+](=O)[O-])cnc2C)c1`, the “activity change, negative = inhibition” value was -5.1%. In the case of `COc1cc(C(=O)Nc2cc(C(F)(F)F)ccc2N2CCOCC2)ccc1O`, the “activity change, negative = inhibition” value is 18.1%.

As for `Cc1cc(O)cc(O)c1C(=O)Cc1cnn(-c2ccccc2)c1`, the Potency is 0.199 µM (active). As for `CCCc1nc2ccccc2c(=O)n1/N=C/c1ccc(O)c(O)c1`, the “activity change, negative = inhibition” value was -4.72%. `O=c1c2ccccc2ncn1/N=C/c1ccccc1`: the Potency is 10 µM (active). Take `Cc1ccc(-n2ncc(C(=O)NC3CC3)c2C2CCN(C(=O)OC(C)(C)C)CC2)c(C)c1`: the “activity change, negative = inhibition” value was 0.982%. On the same count and under the same terms, the result for `CSc1ncc(Cl)c(C(=O)Nc2cc(C)ccc2C)n1` reads 1.49%; that for `COc1ccc(CNC(=O)[C@H](Cc2c[nH]c3ccccc23)NC(C)=O)cc1OC`, -14.9%. For `CN(C)CCSc1nc(N)c2c3c(sc2n1)COC(C)(C)C3`, the “activity change, negative = inhibition” value was -36.3%. On the same count and under the same terms, the result for `COC(=O)COc1ccc2oc(=O)cc(C)c2c1` reads -35%; that for `CC1CC(C)CN(CCCNC(=O)Cn2ncc3c([nH]c4ccccc43)c2=O)C1` (centres undefined), -11.2%.

As for `COc1cc(Cl)ccc1OCc1cc(C(=O)N(C)CCc2c(C)n[nH]c2C)no1`, the “activity change, negative = inhibition” value is 42%. Still for that read-out and setting: the result for `OCCN1CCN(C(=S)c2ccc(-c3ccccc3)cc2)CC1` reads 8.27%. As to `Cc1cc(C)nc(NNC2=CC(=O)CC(C)(C)C2)n1`, the Potency is 17.8 µM (active).

For `C/C(=N\NC(=O)c1ccc(C)cc1)C1C(=O)c2ccccc2C1=O`, the Potency is 0.891 µM (active).

As for `Cc1cc(C)cc(NC(=O)NC2CCCCCCC2)c1`, the “activity change, negative = inhibition” value is 19.2%. In the case of `Clc1cccc(CN2COc3c(cc(Cl)c4cccnc34)C2)c1`, the Potency is 0.562 µM (active). With `Cc1sc2ncn(CC(=O)NCCCC(=O)NCc3ccc(F)cc3)c(=O)c2c1C`, the “activity change, negative = inhibition” value was 3.51%.

Turning to `Cc1ccc(C(=O)NCCN2CCOCC2)cc1C`, the “activity change, negative = inhibition” value is -24.5%. As for `Cc1ccnc(-n2sc3ccccc3c2=O)n1`, the Potency was 11.2 µM (active).
